# Assay results: PMC4336329 (PLoS ONE, 2015)
# Out of some 310,000 compounds screened, about 14,000 (4.5%) showed an effect of 50% or more. The effect is printed as a negative number. What follows is part of a selection rich in strong results, with near analogues and random picks from the rest.
# Target: human ether-à-go-go-related gene (hERG) potassium channel (human, UniProt Q12809)
# Test: primary screen, population patch clamp on CHO cells stably expressing hERG; higher = less effect of the substance
# 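Note: peak tail current of the secondary pulse compared with the same well before compound.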
# Chain of human ether-à-go-go-related gene (hERG) potassium channel (Q12809 whole entry, looked up): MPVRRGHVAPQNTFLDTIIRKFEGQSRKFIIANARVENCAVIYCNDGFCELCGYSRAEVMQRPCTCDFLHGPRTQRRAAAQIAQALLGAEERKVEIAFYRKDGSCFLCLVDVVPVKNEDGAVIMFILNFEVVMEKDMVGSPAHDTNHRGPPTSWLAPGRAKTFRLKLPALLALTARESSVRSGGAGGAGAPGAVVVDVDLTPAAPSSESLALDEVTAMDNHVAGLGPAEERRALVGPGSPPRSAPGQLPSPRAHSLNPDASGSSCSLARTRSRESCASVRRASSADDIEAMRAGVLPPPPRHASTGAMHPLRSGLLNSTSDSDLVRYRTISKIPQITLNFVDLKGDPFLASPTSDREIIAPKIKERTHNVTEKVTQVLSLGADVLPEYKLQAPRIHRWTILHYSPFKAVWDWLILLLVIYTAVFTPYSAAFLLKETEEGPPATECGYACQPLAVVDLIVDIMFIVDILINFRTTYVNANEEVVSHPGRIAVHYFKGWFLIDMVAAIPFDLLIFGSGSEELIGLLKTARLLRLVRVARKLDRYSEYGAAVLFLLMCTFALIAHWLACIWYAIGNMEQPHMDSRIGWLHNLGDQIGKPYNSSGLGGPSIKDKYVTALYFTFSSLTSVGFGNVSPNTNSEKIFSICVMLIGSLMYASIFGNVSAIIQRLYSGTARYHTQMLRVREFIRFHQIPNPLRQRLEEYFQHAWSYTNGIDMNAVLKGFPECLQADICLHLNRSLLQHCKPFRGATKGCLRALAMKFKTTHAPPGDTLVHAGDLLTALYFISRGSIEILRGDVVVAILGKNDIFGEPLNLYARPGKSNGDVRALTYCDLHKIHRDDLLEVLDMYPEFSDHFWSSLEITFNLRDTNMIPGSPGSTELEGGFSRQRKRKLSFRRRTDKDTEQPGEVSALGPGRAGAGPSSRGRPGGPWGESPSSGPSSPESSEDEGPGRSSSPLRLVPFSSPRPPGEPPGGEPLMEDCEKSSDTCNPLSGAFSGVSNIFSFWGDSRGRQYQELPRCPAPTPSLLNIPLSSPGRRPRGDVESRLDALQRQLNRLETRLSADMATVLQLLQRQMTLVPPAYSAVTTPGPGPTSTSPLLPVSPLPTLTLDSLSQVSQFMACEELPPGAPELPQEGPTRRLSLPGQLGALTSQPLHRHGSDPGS
row,SMILES,"hERG current change (%, negative = inhibition) at 10uM"
1,CS(=O)(=O)Nc1ccc(S(=O)(=O)N2CCCCCC2)cc1,-65.4%
2,CCc1noc(C)c1C(=O)Nc1nc(-c2ccc(OC)cc2)cs1,-6.43%
3,Cc1cc(N2CCOCC2)n2cc(-c3ccccc3)nc2n1,-50.1%
4,CCN(CC)CCN(C(=O)c1ccc2c(c1)OCCO2)c1nc2cc3c(cc2s1)OCO3.Cl,-67.3%
5,COc1cccc(CNC(=O)CN2C(=O)COc3ccc(S(=O)(=O)N4CCCCCC4)cc32)c1,24.8%
6,CC1CCCCC1N(C)C1CCN(C(=O)CNC(=O)/C=C/c2cccc(Cl)c2)CC1 (stereo not shown),-73.6%
7,Cc1cccc(-c2nc(CS(=O)CC(=O)NCC3CCCO3)c(C)o2)c1 (stereo not shown),-5.24%
8,COc1cc(OC)nc(NC(=O)CSc2nc3ccccc3[nH]2)n1,-1.61%
9,CC(=O)c1ccc(NC(=O)C2CC(c3ccc(F)cc3)=NO2)cc1 (stereo not shown),-6.78%
10,COc1ccc(C2CC(C(F)(F)F)n3nc(C(=O)Nc4ccc5c(c4)OCO5)cc3N2)cc1 (stereo not shown),10.5%
11,CCCCN1CCN=C1N(C)C,12%
12,C=CCNC(=O)C1CC(=O)N(c2ccc(Br)cc2)C1 (stereo not shown),-7.08%
13,CCOC(=O)C1=C(CS(=O)(=O)c2ccccc2)NC(=O)NC1c1ccccc1OCC (stereo not shown),-4.89%
14,O=C(CCc1ccccc1Cl)Nc1ccc(S(=O)(=O)N2CCOCC2)cc1,-4.49%
15,CC(=O)NCCC(=O)Nc1cc(S(=O)(=O)N2CCCCC2)ccc1N1CCN(C)CC1,-9.13%
16,CCn1c(N2CCN(C(=S)NC)CC2)nc2ccccc21,-30.2%
17,Brc1cccc(Cn2c(-c3cncs3)nc3ccccc32)c1,-10.5%
18,CC(C)Oc1cccc(C(=O)C2CCCN(C(=O)c3cc(C4CC4)[nH]n3)C2)c1 (stereo not shown),-19.9%
19,CN(C)/C=C/C(=O)c1ccc2noc(-c3cccc(F)c3)c2c1,-50.2%
20,CCOC(=O)c1ccc(-c2ccc(/C=C(\C#N)C(=O)NCc3cccs3)o2)cc1,18%
21,CS/C(=N\NC(N)=O)c1ccccc1,-8.24%
22,Cc1cccn2c(=O)c(/C=C(\C#N)C(=O)NCc3ccco3)c(N3CCCCCC3)nc12,-36.5%

row,SMILES,"hERG current change (%, negative = inhibition) at 10uM"
1,OCC1(Cc2ccc(Cl)cc2)CCN(Cc2ccccc2F)CC1,-69.2%
2,COc1ccc(C(=O)OCc2c(C)noc2C)cc1,12.9%
3,CCOC(=O)c1c(-c2ccccc2)oc2ccc(O)c(CN3CCCC3)c12,-64.3%
4,CC(=O)N/C(=C\c1ccccc1)C(=O)OCc1ccc(C)cc1,-19.9%
5,Cn1cccc1C(=O)c1cccc([N+](=O)[O-])c1,-52.9%
6,O=C(c1cc(COc2ccc(-n3cncn3)cc2)on1)N1CCCC1,-12%
7,O=C(COC(=O)C1CCN(c2ccc(C(F)(F)F)cn2)CC1)Nc1ccc(F)cc1[N+](=O)[O-],13%
8,Cc1ccc(C)c(NC(=O)c2cc3c([nH]c4ccccc43)c(C)n2)c1,5.7%
9,O=C(CSc1ccc2nnc(-c3ccncc3)n2n1)NCc1ccco1,-25.8%
10,CCCn1nc(C(=O)NCCc2ccc(S(N)(=O)=O)cc2)c2ccccc2c1=O,-15.8%
11,O=C(NCc1ccccc1Cl)C1CCN(S(=O)(=O)c2ccc(F)cc2)CC1,-45.6%
12,Cc1ccc(S(=O)(=O)N(C)C)cc1NC(=O)CN1C(=O)NC(Cc2ccccc2)C1=O (stereo not shown),8.61%
13,CCCN(CCC)CC(O)COc1ccc([N+](=O)[O-])cc1 (stereo not shown),-77.1%
14,CCc1ccc(NC(=O)C(=O)NCC2CCCO2)cc1 (stereo not shown),10%
15,CC(C)CC(=O)Nc1ccc2c(c1)nc(CCN1CCCCC1)n2C,-9.9%
16,CCOc1ccc(S(=O)(=O)N2CCC(C(=O)NCc3ccco3)CC2)cc1,-53%
17,COc1ccccc1-c1cc(C(=O)NC2CCN(C)CC2)c2ccc(Cl)c(C)c2n1,-42%
18,Cc1ccc(NS(=O)(=O)c2cccc(C(=O)N3CCN(C(=O)c4ccco4)CC3)c2)cc1,-36.8%
19,CN(C)c1cc(NC(=O)CN2CCCC2)c2ccccc2n1.O=C(O)C(=O)O,-10.3%
20,O=C(NC1Cc2ccccc2C1)c1cc(COc2ccc(F)cc2Cl)on1,13.3%
21,Cn1c(=O)n(C)c2cc(S(=O)(=O)Nc3ccc(F)cc3)ccc21,20.9%
22,O=C(CSc1ccc(-c2cccs2)nn1)Nc1ccccc1,-35%

row,SMILES,"hERG current change (%, negative = inhibition) at 10uM"
1,CC(=O)N/C(=N/c1nc(C)cc(C)n1)Nc1ccc(C)cc1C,-10.6%
2,Cc1cc(C)cc(NC(=O)Cn2nnc(C(=O)NCc3ccco3)c2N)c1,6.01%
3,COC(=O)Nc1ccc(S(=O)(=O)NCCCCCC(=O)O)cc1,-1.56%
4,Cc1ccc(N2C(=O)C(CN3CCCC3)C2c2ccccc2)cc1 (stereo not shown),-78.5%
5,CCOc1ccc(-n2c(=O)cc(N3CCN(c4ccc(F)cc4)CC3)[nH]c2=O)cc1,9.15%
6,CCCNC(=O)c1cc(Cl)c(NC(=O)C2=CSCCO2)cc1OC,16.5%
7,Cc1ccc(CN2CCC(N3CCC(C(=O)NCC4CCCO4)CC3)CC2)o1 (stereo not shown),-4.02%
8,COC(=O)c1ccc(NC(=S)NCCc2cccc(C)c2)cc1,-2.3%
9,Cc1ccc(C(C)C)c(OCCn2ccnc2C)c1.O=C(O)C(=O)O,-35.1%
10,Cc1ccccc1-c1nc(CN2CCC(C(=O)NCCCN3CCCC3)CC2)c(C)o1,14.4%
11,Cc1ccc(NC(=O)NNC(=O)C2CC(c3cccnc3)=NO2)cc1 (stereo not shown),4.19%
12,CCC1(c2ccccc2)NC(=O)N(CC(=O)Nc2ccccc2N2CCCC2)C1=O (stereo not shown),1.38%
13,CCN(CC)CCCNC(=O)c1c(O)c2cc(F)cc3c2n(c1=O)C(C)CC3.Cl (stereo not shown),-50.5%
14,O=C1N=C(N2CCc3ccccc3C2)S/C1=C\c1ccc(O)cc1,-20.8%
15,COc1ccc(S(=O)(=O)N2CCC(C(=O)NCCC3=CCCCC3)CC2)cc1C,-56.2%
16,COc1ccc(NC(=O)CN2C(=O)NC3(CCCC3)C2=O)cc1,13.7%
17,O=C(NCCCN1CCOCC1)c1onc(CSc2ccncc2)c1C(=O)NCCCN1CCOCC1,-5.25%
18,CC(=O)Nc1ccc(Oc2cc(NC(C)=O)cc([N+](=O)[O-])c2)cc1,6.36%
19,Cc1cccc(N2CCN(C(=O)C3COc4ccccc4O3)CC2)c1C (stereo not shown),-17.4%
20,NC(=O)N/N=C/c1cn(-c2ccccc2)nc1-c1ccccc1,-6.63%
21,O=C(c1ccc2c(c1)OCO2)N1CCN(c2ccccc2)CC1,-10.9%
22,O=C(CCN1CCN(c2ccccc2)CC1)Nc1ccccc1F,8.14%

row,SMILES,"hERG current change (%, negative = inhibition) at 10uM"
1,COc1c(C)cc(C(=O)C2CCCN(C(=O)/C=C/c3ccccn3)C2)cc1C (stereo not shown),-15.8%
2,CC1CCN(CC(O)Cn2c3ccccc3c3ccccc32)CC1 (stereo not shown),-54%
3,OCC[C@@H]1C[C@H](O)[C@@H](O)[C@@]2(Cc3ccccc3CCO2)O1,10.6%
4,C=C(C)C(=O)Nc1ccc2c(c1)OCCOCCOCCO2,-26.4%
5,CCOC(=O)N1CCN(C(=O)c2ccc(CNS(=O)(=O)c3ccc(OC)cc3)cc2)CC1,-4.84%
6,COc1ccc(-c2noc(COc3ccc(Cl)c(C)c3)n2)cc1,2.81%
7,O=C(O)/C=C/c1ccc(O)c(O)c1,13.1%
8,CCCCN(C(=O)c1cccc(S(=O)(=O)N2CCCC2)c1)c1c(N)n(CCC)c(=O)[nH]c1=O,4.89%
9,CCN(C(=O)CSc1nc2ccccc2c(=O)n1-c1ccc(C)cc1)C1CCS(=O)(=O)C1 (stereo not shown),-11.6%
10,COc1ccc(S(=O)(=O)N2CCCN(CC(=O)Nc3ccc(NC(C)=O)cc3)CC2)cc1,2.8%
11,CCOC(=O)C1(CCc2ccccc2)CCN(Cc2nccn2CC)CC1,-66.2%
12,CCOc1ccc(NC(=O)CN(C)C(=O)C2CCCC2)cc1OCC,27.8%
13,Cc1cc(C=C(C#N)C#N)ccc1N1CCCC1,-65%
14,COc1ccc(CCNC(=O)C(=O)NCC2CCCO2)cc1 (stereo not shown),-0.535%
15,CN(C)CCNc1nc(-c2ccccc2)c2c(c1C#N)CC(C)(C)OC2,-42.4%
16,CCCN(CCC)CCCNC(=O)c1cn(CC)c2ccc(S(=O)(=O)N3CCOCC3)cc2c1=O,12.8%
17,C/C=C/c1cc(OC)c2c(c1)[C@H](C)[C@@H](c1ccc(O)c(OC)c1)O2,15.9%
18,O=C(Nc1nc(COc2ccccc2)cs1)c1ccccc1F,24.9%
19,CC(CCc1ccc(O)cc1)N(C)CCc1ccccc1 (stereo not shown),-62.2%
20,NNC(=O)c1oc2nc(-c3ccccc3)cc(-c3ccco3)c2c1N,0.558%
21,O=C(OCC(=O)N1CCCC1=O)C1CCN(S(=O)(=O)c2ccc(Cl)c(C(F)(F)F)c2)CC1,5.31%
22,O=C(CSc1nncn1-c1cccnc1)Nc1cccc(C(F)(F)F)c1,-57.7%
